Results published in PubChem BioAssay.
A number with no mark means an inactive call. No rule for the calls is given here.

biological target: Pantothenate synthetase (Mycobacterium tuberculosis (strain ATCC 25618 / H37Rv)) (UniProt P9WIL5); test: Recombinant Mtb pantothenate synthetase (PanC) inhibitors, coupled enzyme, confirmatory (AID 375); conditions: coupled enzyme assay; at 10 µM, hits give high values;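 also: 0% = full reaction with vehicle and 100% = no enzyme background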
Sequence (P9WIL5 whole entry, looked up): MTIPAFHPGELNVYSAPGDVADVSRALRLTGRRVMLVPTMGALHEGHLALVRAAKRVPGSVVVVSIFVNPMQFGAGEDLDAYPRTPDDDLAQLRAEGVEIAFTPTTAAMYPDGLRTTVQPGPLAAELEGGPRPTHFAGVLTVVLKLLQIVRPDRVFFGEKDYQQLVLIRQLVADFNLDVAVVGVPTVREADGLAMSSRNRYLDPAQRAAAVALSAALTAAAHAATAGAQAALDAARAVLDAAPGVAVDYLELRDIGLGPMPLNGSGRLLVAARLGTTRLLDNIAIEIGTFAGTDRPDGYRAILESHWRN

In order of falling inhibition:
1. O=C(c1cccc(C(=O)N2CCN(c3ccc(F)cc3)CC2)c1)N1CCN(c2ccc(F)cc2)CC1  10%
2. COc1ccccc1NC(=O)C1=C(C)Nc2ncnn2C1c1ccc(C)o1 (stereo not given)  10%
3. CCOC(=O)CSc1nnc(CNC(=O)c2ccc(S(=O)(=O)N3CCCC3)cc2)n1C  10%
4. O=C(Nc1ncnc2sc3c(c12)CCCCC3)c1ccco1  10%
5. O=C(c1cc(-c2ccco2)nn1-c1cccc(Cl)c1)N1CCCCC1  8%
6. Cc1ccc(-c2cc3nc4c(c(=O)n3[nH]2)CCCC4)cc1  6%
7. COc1cccc(CN2CCN(C(=O)CC(C)C)CC2)c1  6%
8. COCCn1nnnc1CN(Cc1cccnc1)Cc1cc2cc(OC)ccc2[nH]c1=O  6%
9. C=CCn1c(COc2ccc(CC)cc2)nnc1SC/C(O)=C(\C#N)c1nc2ccccc2[nH]1  5%
10. COc1ccc(-c2ccc(-c3nnc(-c4ccncc4)o3)cc2)cc1  4%
11. Cc1cccc2cc(CN(Cc3nnnn3C3CCCC3)C3CCCCC3)c(=O)[nH]c12  4%
12. COc1ccc(CCNC(=O)c2cnn3ccccc23)c(OC)c1OC  4%
13. CCOC(=O)CC(C#N)c1cn(C)c2ccccc12 (stereo not given)  4%
14. Cn1cccc1C1NC(=O)c2c(sc3c2CCC(C(C)(C)C)C3)N1 (stereo not given)  3%
15. Clc1ccc2c(c1)[C@H]1OCC[C@H]1[C@@H](c1ccco1)N2  3%
16. CCOc1cc(NC(=O)c2ccco2)c(OCC)cc1NC(=O)CCC(=O)NCc1cccnc1  3%
17. Cc1ccc(N(CC2=NCCN2)c2cccc(O)c2)cc1  1%
18. CCN1CCN(Cc2c(C)[nH]c3ccc(OC)cc3c2=O)CC1  1%
19. CCN1CCN(Cc2ccc(NC(=O)Nc3ccccc3)cc2)CC1  1%
20. CC(=O)OCC(=O)[C@@]12OC(C)(C)O[C@@H]1C[C@H]1[C@@H]3C[C@H](F)C4=CC(=O)C=C[C@]4(C)[C@@]3(F)[C@@H](O)C[C@@]12C  1%
21. CCc1ccc(N2CC34C=CC(O3)C(C(=O)OC)C4C2=O)cc1 (stereo not given)  0%
22. O=C(Nc1ccccc1)C1=C(O)CC(c2ccoc2)CC1=Nc1ccccc1 (stereo not given)  0%
23. Cc1ccc(-n2nnnc2SCC(=O)Nc2c(C)n(C)n(-c3ccccc3)c2=O)cc1  0%
24. COc1ccc(OC)c(Nc2nc(-c3sc(N)nc3C)cs2)c1  0%
25. CC(=O)c1cnc2cc(-c3ccccc3)nn2c1C  0%
26. COCCCN1C(=O)C(=O)/C(=C(/O)c2ccc(OC)cc2)C1c1ccc(O)c(OC)c1 (stereo not given)  0%
27. O=C1N(c2ccccc2)C2CS(=O)(=O)CC2N1c1ccc(Br)cc1 (stereo not given)  0%
28. CCNCc1cc2cc(C)ccc2[nH]c1=O  0%
29. OC(CCN1CCCCC1)(c1ccccc1)C1CCCCC1 (stereo not given)  0%
30. NC(=O)C1CCN(CC(=O)N2c3ccccc3CCc3ccccc32)CC1  0%
31. Cc1cnc(C(=O)Nc2nnc(C(C)C)s2)cn1  0%
32. O=C(NCCN1C(=O)C2C3C=CC(C3)C2C1=O)Nc1ccccn1 (stereo not given)  0%
33. O=c1c2c(nc3nc(COc4ccccc4)[nH]n13)CCC2  0%
34. Cc1cn([C@H]2C=C[C@@H](CO)O2)c(=O)[nH]c1=O  0%
35. CC1CCN(CCn2c(=S)[nH]c3ncccc3c2=O)CC1  0%
36. Cc1nc2c(C(=O)O)cnn2c(C)c1Cc1ccccc1F  0%
37. Cc1cc(NC(c2cccnc2)c2c(C)[nH]c3ccccc23)no1 (stereo not given)  0%
38. CCCn1nc(NC(=O)c2cccs2)c2cc3cc(OC)ccc3nc21  0%
39. c1ccc2c(-c3nc(-c4ccncc4)no3)cccc2c1  0%
40. Cn1c(=O)[nH]c(=O)c2c1nc(NC1CCCCC1)n2CC(=O)NC1CCCCC1  0%
